# Assay: hit retest on RPL19A-GFP reporter strain – cell-based, S. cerevisiae, flow cytometry, cherry picks, mother/daughter gates, confirmation (AID 2270)
# Details: 3 h, measured here: mother cell gate, at 10 µM, stronger effect = lower value, 100 = same GFP as DMSO wells
row,Structure (SMILES),GFP response vs DMSO [%]
1,CCN(C(=O)c1ccccc1Cl)c1ccccc1,98
2,CCN(CC)CCNC(=O)Cn1c(-c2ccccn2)nc2ccccc21,99.6
3,Nc1cc(N)nc(SCC(=O)N2CCc3ccccc32)n1,99.7
4,N#C/C(=C\c1ccc(N2CCOCC2)o1)c1ccccc1,98.5
5,CS(=O)(=O)N1CCc2cc(C(=O)Nc3ccc(COCC(F)(F)F)cc3)ccc21,103
6,CCc1noc(C)c1C(=O)Nc1nc(-c2ccc(Cl)cc2Cl)cs1,94
7,O=C(O)c1ccc2c3c(ncnc13)-c1ccccc1C2=O,107
8,Cc1ccc(NC(=O)c2ccccc2)cc1,100
9,Cc1ccc(C)c(-c2nnc(NC(=O)c3ccc([N+](=O)[O-])o3)o2)c1,101
10,COc1ccc(N2C(=O)C(Cl)=C(Oc3cccc(OC)c3)C2=O)cc1,79.9
11,Cc1cc(C)c(S(=O)(=O)ON2C(=O)c3ccccc3C2=O)cc1C,76.7
12,O=C(COC(=O)/C=C/c1cccs1)Nc1nc(-c2ccccc2)cs1,99.7
13,CCOc1ccccc1/C=C/C(=O)c1ccc(Cl)cc1,98.5
14,O=C(NC(=S)NNC(=O)c1cnccn1)c1ccc(F)cc1,105
15,Cc1ccc(Nc2c(-c3ccccn3)nc3ccc(C)cn23)cc1,98.6
16,O=c1/c(=C/c2cccc3ccccc23)sc2ncnn12,107
17,Cc1c(NC(=O)/C(C#N)=C/c2c(N3CCCCC3)nc3ccccn3c2=O)c(=O)n(-c2ccccc2)n1C,96.6
18,CS(=O)(=O)N1N=C(c2ccco2)CC1c1ccc(Br)cc1 (centres undefined),99.2
19,O=C(Oc1ccnc2cc(Cl)ccc12)N1CCCCCC1,95
